# From PMC7862700, “An all-to-all approach to the identification of sequence-specific readers for epigenetic DNA modifications on cytosine”
# Legend:
# Experiment in all cases: DAPPL (digital affinity profiling via proximity ligation, sequencing); 10 mM Tris-HCl pH 7.5, 50 mM NaCl, 1 mM DTT, 4% glycerol, room temperature, 30 min; GST-TFs on glutathione beads, 16-mer random dsDNA library, 0.1% formaldehyde crosslink after washing; high values mean tight binding
# Details in all cases: protein: recombinant; tags: N-terminal GST; dsDNA, one strand shown
# ELK4 = molecular target: T1, ELK4 (Homo sapiens, UniProt P28324-2 1-405)
# T1 sequence: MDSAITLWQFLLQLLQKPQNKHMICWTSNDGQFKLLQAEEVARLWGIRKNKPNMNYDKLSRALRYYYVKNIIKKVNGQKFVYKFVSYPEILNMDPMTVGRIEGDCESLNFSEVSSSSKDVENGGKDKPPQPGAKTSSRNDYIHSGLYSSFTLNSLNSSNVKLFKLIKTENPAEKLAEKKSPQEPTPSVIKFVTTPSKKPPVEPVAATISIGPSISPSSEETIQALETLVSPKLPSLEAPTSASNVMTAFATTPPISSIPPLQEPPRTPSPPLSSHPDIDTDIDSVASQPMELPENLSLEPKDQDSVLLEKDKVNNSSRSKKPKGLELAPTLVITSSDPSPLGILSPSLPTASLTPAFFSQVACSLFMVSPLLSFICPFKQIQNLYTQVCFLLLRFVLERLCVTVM
# In short: (§1)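 Beads coated with glutathione captured GST-fused human transcription factors that had been expressed in yeast, and the factors were then given DNA barcodes and pooled with a tag-only sample. The pools were incubated with 200 nmole of a random double-stranded 16-mer DNA library in Tris/NaCl/DTT/glycerol buffer for 30 min at room temperature, washed, crosslinked with 0.1% formaldehyde and proximity-ligated with BsaI/T4 ligase at 37 °C for 1 h. PCR amplification and Illumina NextSeq500 sequencing came last. Binding signal is each hexamer's read frequency for a factor divided by its frequency for the tag-only sample.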
# ELF3 = molecular target: T2, ELF3 (Homo sapiens, UniProt P78545 1-371)
# T2 sequence: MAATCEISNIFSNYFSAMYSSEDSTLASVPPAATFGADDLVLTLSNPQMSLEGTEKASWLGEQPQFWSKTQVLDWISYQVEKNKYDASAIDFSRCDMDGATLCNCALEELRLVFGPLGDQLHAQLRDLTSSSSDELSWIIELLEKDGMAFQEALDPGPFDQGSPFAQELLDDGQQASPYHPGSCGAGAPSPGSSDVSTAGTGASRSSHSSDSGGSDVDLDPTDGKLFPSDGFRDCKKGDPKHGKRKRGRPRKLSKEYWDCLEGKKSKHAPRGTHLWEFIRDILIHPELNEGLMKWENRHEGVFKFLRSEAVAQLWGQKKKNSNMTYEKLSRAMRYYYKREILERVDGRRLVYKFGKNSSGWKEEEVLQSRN
# In short: as §1
# ERF = molecular target: T3, ERF (Homo sapiens, UniProt P50548 1-548)
# T3 sequence: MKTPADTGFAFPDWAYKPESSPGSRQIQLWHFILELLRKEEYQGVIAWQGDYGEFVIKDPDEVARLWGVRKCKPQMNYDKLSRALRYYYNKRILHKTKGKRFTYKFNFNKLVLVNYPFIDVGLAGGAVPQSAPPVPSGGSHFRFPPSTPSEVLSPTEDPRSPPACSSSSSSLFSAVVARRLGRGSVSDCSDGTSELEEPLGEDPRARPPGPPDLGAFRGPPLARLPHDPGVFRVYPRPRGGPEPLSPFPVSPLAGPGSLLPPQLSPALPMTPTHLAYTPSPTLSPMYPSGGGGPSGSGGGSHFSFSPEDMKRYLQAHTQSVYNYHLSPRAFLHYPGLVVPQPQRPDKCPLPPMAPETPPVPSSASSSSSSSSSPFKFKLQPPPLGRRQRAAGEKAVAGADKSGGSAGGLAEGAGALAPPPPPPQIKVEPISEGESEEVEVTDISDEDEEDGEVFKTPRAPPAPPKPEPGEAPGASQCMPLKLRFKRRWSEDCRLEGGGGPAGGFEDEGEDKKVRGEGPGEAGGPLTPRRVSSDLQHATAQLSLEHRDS
# In short: as §1
# ETV3L = molecular target: T4, ETV3L (Homo sapiens, UniProt Q6ZN32 1-361)
# T4 sequence: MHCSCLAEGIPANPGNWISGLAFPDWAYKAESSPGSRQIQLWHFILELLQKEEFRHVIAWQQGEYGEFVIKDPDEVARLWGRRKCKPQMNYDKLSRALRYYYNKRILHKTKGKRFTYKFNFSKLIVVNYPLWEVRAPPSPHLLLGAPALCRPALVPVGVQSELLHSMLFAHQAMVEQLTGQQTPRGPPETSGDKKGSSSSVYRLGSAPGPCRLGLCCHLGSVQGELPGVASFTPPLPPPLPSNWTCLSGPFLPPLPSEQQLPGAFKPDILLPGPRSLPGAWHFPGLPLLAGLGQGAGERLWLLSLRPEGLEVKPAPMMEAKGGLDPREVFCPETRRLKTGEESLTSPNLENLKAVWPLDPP
# In short: as §1
# ETS2 = molecular target: T5, ETS2 (Homo sapiens, UniProt P15036 1-469)
# T5 sequence: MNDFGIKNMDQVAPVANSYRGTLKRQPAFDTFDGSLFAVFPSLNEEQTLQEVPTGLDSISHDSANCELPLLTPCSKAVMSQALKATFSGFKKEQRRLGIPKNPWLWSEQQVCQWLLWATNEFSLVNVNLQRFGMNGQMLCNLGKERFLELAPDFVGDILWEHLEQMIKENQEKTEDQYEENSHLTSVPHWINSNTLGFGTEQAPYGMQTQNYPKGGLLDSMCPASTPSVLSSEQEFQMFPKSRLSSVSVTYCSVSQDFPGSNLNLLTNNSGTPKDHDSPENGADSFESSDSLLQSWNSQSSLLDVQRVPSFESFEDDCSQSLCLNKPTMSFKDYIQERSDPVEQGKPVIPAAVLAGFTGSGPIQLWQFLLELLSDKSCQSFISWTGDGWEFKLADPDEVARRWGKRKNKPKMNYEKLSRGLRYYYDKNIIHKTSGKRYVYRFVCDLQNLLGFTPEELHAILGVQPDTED
# In short: as §1
# SPDEF = molecular target: T6, SPDEF (Homo sapiens, UniProt O95238 1-335)
# T6 sequence: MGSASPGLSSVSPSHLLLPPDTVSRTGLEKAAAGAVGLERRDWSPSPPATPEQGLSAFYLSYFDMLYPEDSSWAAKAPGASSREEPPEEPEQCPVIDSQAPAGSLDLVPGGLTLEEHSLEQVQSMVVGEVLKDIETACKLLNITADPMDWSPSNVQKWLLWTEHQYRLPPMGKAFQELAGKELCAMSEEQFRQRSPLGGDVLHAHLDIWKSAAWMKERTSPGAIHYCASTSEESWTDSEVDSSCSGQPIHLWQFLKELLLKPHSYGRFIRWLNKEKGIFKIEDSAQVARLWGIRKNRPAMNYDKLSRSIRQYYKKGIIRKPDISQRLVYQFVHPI
# In short: as §1
# ETV7 = molecular target: T7, ETV7 (Homo sapiens, UniProt Q9Y603 1-341)
# T7 sequence: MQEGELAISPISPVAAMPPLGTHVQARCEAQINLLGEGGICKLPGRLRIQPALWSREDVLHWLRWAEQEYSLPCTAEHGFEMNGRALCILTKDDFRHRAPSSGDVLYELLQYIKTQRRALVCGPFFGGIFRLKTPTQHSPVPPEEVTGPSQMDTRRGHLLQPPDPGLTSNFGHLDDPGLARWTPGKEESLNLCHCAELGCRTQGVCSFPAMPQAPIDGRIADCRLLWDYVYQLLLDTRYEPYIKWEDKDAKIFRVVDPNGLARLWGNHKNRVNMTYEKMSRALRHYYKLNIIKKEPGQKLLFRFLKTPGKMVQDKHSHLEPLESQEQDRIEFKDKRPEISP
# In short: as §1
# ETV3 = molecular target: T8, ETV3 (Homo sapiens, UniProt P41162-2 1-143)
# T8 sequence: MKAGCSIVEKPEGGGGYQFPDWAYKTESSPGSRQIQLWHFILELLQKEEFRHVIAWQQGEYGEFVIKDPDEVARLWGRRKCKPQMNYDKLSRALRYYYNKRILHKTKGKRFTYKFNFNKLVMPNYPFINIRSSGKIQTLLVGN
# In short: as §1
# ETV6 = ETV6 (Homo sapiens, UniProt P41212 1-452)
# In short: as §1
# ETV6, sequence (P41212 whole entry): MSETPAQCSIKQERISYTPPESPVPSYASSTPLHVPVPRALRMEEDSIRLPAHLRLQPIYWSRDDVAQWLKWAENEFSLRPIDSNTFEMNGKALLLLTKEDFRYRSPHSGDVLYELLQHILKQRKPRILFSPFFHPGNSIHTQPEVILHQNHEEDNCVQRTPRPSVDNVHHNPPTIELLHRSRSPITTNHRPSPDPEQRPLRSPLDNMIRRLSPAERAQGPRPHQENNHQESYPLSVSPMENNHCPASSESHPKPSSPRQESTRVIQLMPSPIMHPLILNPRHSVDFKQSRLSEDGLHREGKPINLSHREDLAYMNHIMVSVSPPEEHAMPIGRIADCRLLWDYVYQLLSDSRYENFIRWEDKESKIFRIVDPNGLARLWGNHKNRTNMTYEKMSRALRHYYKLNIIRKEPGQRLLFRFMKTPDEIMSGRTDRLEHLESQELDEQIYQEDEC
sequence,measurement,setting,value
TTAGAT,binding signal,ELK4,"1.23 fold enrichment (6-mer frequency, TF over GST control)"
same,binding signal,ELF3,"1.05 fold enrichment (6-mer frequency, TF over GST control)"
same,binding signal,ERF,"1.21 fold enrichment (6-mer frequency, TF over GST control)"
same,binding signal,ETV3L,"1.04 fold enrichment (6-mer frequency, TF over GST control)"
same,binding signal,ETS2,"1.01 fold enrichment (6-mer frequency, TF over GST control)"
same,binding signal,SPDEF,"1.08 fold enrichment (6-mer frequency, TF over GST control)"
same,binding signal,ETV7,"1.03 fold enrichment (6-mer frequency, TF over GST control)"
same,binding signal,ETV3,"1.07 fold enrichment (6-mer frequency, TF over GST control)"
same,binding signal,ETV6,"1.03 fold enrichment (6-mer frequency, TF over GST control)"
